Experimental data as given in PubChem BioAssay (Tox21).
Results filed as inconclusive are left out. Where a call stands in place of a potency, no number is given. Unmarked numbers belong to inactive results. Calls of active or inactive are those of the source. Unless noted, calls come from the whole dose curve; as a rule, active = well fitted activation curve with a large enough effect; inconclusive = small, poorly fitted or top-dose-only effect; inactive = flat fitted curve, though single readings scatter. Starred links: 1 amine or outer side, 2 acyl side, 3 side chain; linkers in the order of their positions; H or OH if unused. Positions of bridges follow the written chain, without caps; N, C: chain ends. Non-standard residues stand in square brackets, D forms with d. Residues, ends and D or L forms follow the SMILES beside them. *: point of attachment. X5 = NC1=N[C@@H]([C@H](N[*:1])C(=O)[*:2])C[C@H](O)N1; ΔAla(Z-3-ureido) = NC(=O)N/C=C(\N)C(=O)O; β3hOrn = NCCC[C@H](N)CC(=O)*; Dap = NC[C@H](N)C(=O)O

target: Peroxisome proliferator-activated receptor gamma (Homo sapiens) (UniProt P37231); test: qHTS assay to identify small molecule agonists of the peroxisome proliferator-activated receptor gamma (PPARg) signaling pathway (AID 743094; active = well fitted activation curve with a large enough effect in the signal ratio in the repeat runs, not every such curve was filed as active; the % refers to the signal ratio); conditions: HEK293H PPARg-UAS-bla, beta-lactamase FRET ratio, 17 h; series mostly up to 57 µM
Method in brief: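 GeneBLAzer PPARg UAS-bla HEK293H cells were plated, rested 5 h, then exposed to compounds for 17 h at 37C. Beta-lactamase activity was read by LiveBLAzer B/G FRET substrate fluorescence after 1 h at room temperature.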

Chain of Peroxisome proliferator-activated receptor gamma (Homo sapiens) (P37231 whole entry, looked up): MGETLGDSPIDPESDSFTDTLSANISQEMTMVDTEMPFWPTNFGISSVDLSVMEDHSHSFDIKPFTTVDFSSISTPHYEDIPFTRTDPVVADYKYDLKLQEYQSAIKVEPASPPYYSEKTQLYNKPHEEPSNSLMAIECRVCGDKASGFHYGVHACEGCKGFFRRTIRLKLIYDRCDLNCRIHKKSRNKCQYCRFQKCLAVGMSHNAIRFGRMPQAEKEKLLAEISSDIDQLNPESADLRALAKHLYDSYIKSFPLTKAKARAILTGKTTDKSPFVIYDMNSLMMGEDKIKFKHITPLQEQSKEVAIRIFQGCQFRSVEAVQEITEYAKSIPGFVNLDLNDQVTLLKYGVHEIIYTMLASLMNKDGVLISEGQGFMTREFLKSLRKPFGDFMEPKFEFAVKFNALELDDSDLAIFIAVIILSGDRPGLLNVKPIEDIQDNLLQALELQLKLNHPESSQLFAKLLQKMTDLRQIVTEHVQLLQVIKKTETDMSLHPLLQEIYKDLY

Row | SMILES | Potency
1 | C=C1c2c(Cl)ccc(O)c2C(O)=C2C(=O)[C@]3(O)C(O)=C(C(N)=O)C(=O)[C@@H](N(C)C)[C@@H]3[C@@H](O)[C@H]12 | inactive
2 | O=P(O)(O)C(O)(Cc1cnc2ccccn12)P(=O)(O)O | inactive
3 | CCCCCCCCCCCCCCCCCC(=O)OCCO | inactive
4 | COc1cc(S(C)=O)ccc1-c1nc2ncccc2[nH]1 (configuration not stated) | inactive
5 | CN[C@@H]1[C@@H](O)[C@@H](O[C@@H]2[C@@H](O)[C@H](OC3OC(CN)=CCC3N)[C@@H](N)C[C@H]2N)OC[C@]1(C)O (some centres not stated) | inactive
6 | NCCCC[C@H](NC(=O)[C@@H]1CCCN1C(=O)[C@@H]1CSSC[C@H](N)C(=O)N[C@@H](Cc2ccccc2)C(=O)N[C@@H](Cc2ccccc2)C(=O)N[C@@H](CCC(N)=O)C(=O)N[C@@H](CC(N)=O)C(=O)N1)C(=O)NCC(N)=O | inactive
7 | O=c1[nH]cnc2[nH]cc(CN3CCCCC3)c12 | inactive
8 | O=C(O)c1ccc(OCCn2ccnc2)cc1 | inactive
9 | CNC[C@@H]1CC[C@@H](N)[C@@H](O[C@H]2[C@H](O)[C@@H](O[C@H]3OC[C@](C)(O)[C@H](NC)[C@H]3O)[C@H](N)C[C@@H]2N)O1 | inactive
10 | CN(CCO)CC(O)Cn1cnc2c1c(=O)n(C)c(=O)n2C (configuration not stated) (tested in a mixture with another compound) | inactive
11 | Nc1ccn(C[C@@H](CO)OCP(=O)(O)O)c(=O)n1 | inactive
12 | CN=C(NC)NCc1ccccc1 | inactive
13 | Nc1ncnc(Nc2ccc(Cl)cc2)n1 | inactive
14 | O=P(O)(O)OC(Cn1cncn1)(Cn1cncn1)c1ccc(F)cc1F | inactive
15 | OCC(O)COc1ccc(Cl)cc1 (configuration not stated) | inactive
16 | CC(=O)OC[C@H]1O[C@@H](O[C@H]2[C@H](O)[C@@H](OC(=O)c3ccccc3C(=O)O)[C@H](O)O[C@@H]2COC(C)=O)[C@H](O)[C@@H](OC(=O)c2ccccc2C(=O)O)[C@@H]1O | inactive
17 | CCOC(=O)[C@H](CCc1ccccc1)N[C@H]1CCCN2CCC[C@@H](C(=O)O)N2C1=O | inactive
18 | CCN(CC)c1ccc(N=Nc2ccc(S(=O)(=O)N(C)C)cc2)c(S(=O)(=O)NCC[n+]2ccccc2)c1 | inactive
19 | NCCC[C@H](N)CC(=O)N[C@H]1CNC(=O)[C@H]([C@H]2C[C@H](O)NC(N)=N2)NC(=O)/C(=C/NC(N)=O)NC(=O)[C@H](CO)NC(=O)[C@H](CO)NC1=O (β3hOrn-[Dap]SS[ΔAla(Z-3-ureido)][X5]; lactam 1-C) | inactive
20 | O=C[C@H](O)[C@@H](O)[C@H](O[C@H]1O[C@H](CO)[C@@H](O[C@H]2O[C@H](CO)[C@@H](O)[C@H](O)[C@H]2O)[C@H](O)[C@H]1O)[C@H](O)CO | inactive
21 | CC(=O)N[C@@H](CC(=O)N[C@@H](CCC(=O)O)C(=O)O)C(=O)O | inactive
22 | CC(=O)OCC(=O)[C@@]1(O)[C@H](C)C[C@H]2[C@@H]3C[C@H](F)C4=CC(=O)C=C[C@]4(C)[C@H]3[C@@H](O)C[C@@]21C | inactive
23 | C[C@H]1C[C@H]2[C@@H]3CCC4=CC(=O)C=C[C@]4(C)[C@@]3(F)[C@@H](O)C[C@]2(C)[C@@]1(O)C(=O)CCl | inactive
24 | Cc1c(O)cc2c(c1C)O[C@](C)(CCC[C@H](C)CCC[C@H](C)CCCC(C)C)CC2 | inactive
25 | CCCCCCCCCCCCCCCC(=O)OC[C@@H](COP(=O)([O-])OCC[N+](C)(C)C)OC(=O)CCCCCCCCCCCCCCC | inactive
26 | CCCCCCCCCCCCCCCCCCOP(=O)([O-])OC1CC[N+](C)(C)CC1 | inactive
27 | C=C1CC2C3CCC4=CC(=O)C=C[C@]4(C)[C@@]3(F)[C@@H](O)C[C@]2(C)[C@@]1(O)C(=O)COC(C)=O (some centres not stated) | inactive
28 | CO[C@H]1[C@@H](O)[C@H](N)[C@@H](O[C@H]2O[C@H]([C@H](C)N)CC[C@H]2N)[C@H](O)[C@@H]1N(C)C(=O)CN | inactive

tested on: not listed separately; test: qHTS assay to identify small molecule phospholipidosis (PLD) inducers (AID 1259344); conditions: HepG2 phospholipidosis, LipidTOX Red imaging, 24 h; series mostly up to 38.3 µM
Method in brief: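 HepG2 cells grown on collagen I take up LipidTOX Red while exposed to compound for 24 h; after fixation they are imaged at 20x and pit metrics are extracted.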

Row | SMILES | Potency | PLD induction
29 | C=C1c2c(Cl)ccc(O)c2C(O)=C2C(=O)[C@]3(O)C(O)=C(C(N)=O)C(=O)[C@@H](N(C)C)[C@@H]3[C@@H](O)[C@H]12 | inactive | 
30 | O=P(O)(O)C(O)(Cc1cnc2ccccn12)P(=O)(O)O | inactive | 
31 | CCCCCCCCCCCCCCCCCC(=O)OCCO | inactive | 
32 | COc1cc(S(C)=O)ccc1-c1nc2ncccc2[nH]1 (configuration not stated) | inactive | 
33 | c1ccc2c(CCC3CCNCC3)c[nH]c2c1 | inactive | 
34 | CN[C@@H]1[C@@H](O)[C@@H](O[C@@H]2[C@@H](O)[C@H](OC3OC(CN)=CCC3N)[C@@H](N)C[C@H]2N)OC[C@]1(C)O (some centres not stated) | inactive | 
35 | Cc1cc(Nc2ccccc2C(=O)O)ccc1Cl | inactive | 
36 | NCCCC[C@H](NC(=O)[C@@H]1CCCN1C(=O)[C@@H]1CSSC[C@H](N)C(=O)N[C@@H](Cc2ccccc2)C(=O)N[C@@H](Cc2ccccc2)C(=O)N[C@@H](CCC(N)=O)C(=O)N[C@@H](CC(N)=O)C(=O)N1)C(=O)NCC(N)=O | inactive | 
37 | O=c1[nH]cnc2[nH]cc(CN3CCCCC3)c12 |  | 1.92% [at 1.53 µM]
38 | O=C(O)c1ccc(OCCn2ccnc2)cc1 | inactive | 
39 | CNC[C@@H]1CC[C@@H](N)[C@@H](O[C@H]2[C@H](O)[C@@H](O[C@H]3OC[C@](C)(O)[C@H](NC)[C@H]3O)[C@H](N)C[C@@H]2N)O1 |  | -1.48% [at 7.66 µM]
40 | CN(CCO)CC(O)Cn1cnc2c1c(=O)n(C)c(=O)n2C (configuration not stated) (tested in a mixture with another compound) | inactive | 
41 | Nc1ccn(C[C@@H](CO)OCP(=O)(O)O)c(=O)n1 |  | -2.23% [at 7.66 µM]
42 | CN=C(NC)NCc1ccccc1 | inactive | 
43 | C[N+](C)(CCCCCC[N+](C)(C)C1c2ccccc2-c2ccccc21)C1c2ccccc2-c2ccccc21 | inactive | 
44 | Nc1ncnc(Nc2ccc(Cl)cc2)n1 | inactive | 
45 | O=P(O)(O)OC(Cn1cncn1)(Cn1cncn1)c1ccc(F)cc1F | inactive | 
46 | C[C@]12C=CC(=O)C=C1CC[C@@H]1[C@@H]2[C@@H](O)C[C@@]2(C)[C@H]1CC[C@]2(O)C(=O)COC(=O)CCC(=O)O | inactive | 
47 | CCCC(=O)N1CCCN(c2nc(N)c3cc(OC)c(OC)cc3n2)CC1 | inactive | 
48 | OCC(O)COc1ccc(Cl)cc1 (configuration not stated) | inactive | 

Row | SMILES | Potency | PLD induction
49 | C[C@]12CCC(=O)C=C1CC[C@@H]1[C@@H]2[C@@H](O)C[C@@]2(C)[C@H]1CC[C@]2(O)C(=O)COP(=O)(O)O | inactive | 
50 | Cc1ccccc1CNc1ncnc2c1ncn2[C@@H]1O[C@H](CO)[C@@H](O)[C@H]1O | inactive | 
51 | CC(=O)OC[C@H]1O[C@@H](O[C@H]2[C@H](O)[C@@H](OC(=O)c3ccccc3C(=O)O)[C@H](O)O[C@@H]2COC(C)=O)[C@H](O)[C@@H](OC(=O)c2ccccc2C(=O)O)[C@@H]1O |  | 5.14% [at 0.306 µM]
52 | CCC(C)C(C(=O)OCC[N+](C)(CC)CC)c1ccccc1 (configuration not stated) | inactive | 
53 | CCOC(=O)[C@H](CCc1ccccc1)N[C@H]1CCCN2CCC[C@@H](C(=O)O)N2C1=O | inactive | 
54 | C#CCC(Cc1cnc2nc(N)nc(N)c2n1)c1ccc(C(=O)N[C@@H](CCC(=O)O)C(=O)O)cc1 (some centres not stated) |  | 6.01% [at 0.306 µM]
55 | CCN(CC)c1ccc(N=Nc2ccc(S(=O)(=O)N(C)C)cc2)c(S(=O)(=O)NCC[n+]2ccccc2)c1 | inactive | 
56 | NCCC[C@H](N)CC(=O)N[C@H]1CNC(=O)[C@H]([C@H]2C[C@H](O)NC(N)=N2)NC(=O)/C(=C/NC(N)=O)NC(=O)[C@H](CO)NC(=O)[C@H](CO)NC1=O (β3hOrn-[Dap]SS[ΔAla(Z-3-ureido)][X5]; lactam 1-C) | inactive | 
57 | O=C[C@H](O)[C@@H](O)[C@H](O[C@H]1O[C@H](CO)[C@@H](O[C@H]2O[C@H](CO)[C@@H](O)[C@H](O)[C@H]2O)[C@H](O)[C@H]1O)[C@H](O)CO | inactive | 
58 | CC(=O)N[C@@H](CC(=O)N[C@@H](CCC(=O)O)C(=O)O)C(=O)O | inactive | 
59 | CC1(C)S[C@@H]2[C@H](NC(=O)C(C(=O)Oc3ccc4c(c3)CCC4)c3ccccc3)C(=O)N2[C@H]1C(=O)O (some centres not stated) | inactive | 
60 | CC(=O)OCC(=O)[C@@]1(O)[C@H](C)C[C@H]2[C@@H]3C[C@H](F)C4=CC(=O)C=C[C@]4(C)[C@H]3[C@@H](O)C[C@@]21C | inactive | 
61 | C[C@H]1C[C@H]2[C@@H]3CCC4=CC(=O)C=C[C@]4(C)[C@@]3(F)[C@@H](O)C[C@]2(C)[C@@]1(O)C(=O)CCl | inactive | 
62 | C[C@]12CC[C@@H]3c4ccc(OS(=O)(=O)O)cc4CC[C@H]3[C@@H]1CCC2=O |  | 0.241% [at 7.66 µM]
63 | Cc1c(O)cc2c(c1C)O[C@](C)(CCC[C@H](C)CCC[C@H](C)CCCC(C)C)CC2 | inactive | 
64 | CCCCCCCCCCCCCCCC(=O)OC[C@@H](COP(=O)([O-])OCC[N+](C)(C)C)OC(=O)CCCCCCCCCCCCCCC |  | -0.903% [at 1.53 µM]
65 | CCCCCCCCCCCCCCCCCCOP(=O)([O-])OC1CC[N+](C)(C)CC1 | inactive | 
66 | C=C1CC2C3CCC4=CC(=O)C=C[C@]4(C)[C@@]3(F)[C@@H](O)C[C@]2(C)[C@@]1(O)C(=O)COC(C)=O (some centres not stated) |  | -8.32% [at 7.66 µM]
67 | CO[C@H]1[C@@H](O)[C@H](N)[C@@H](O[C@H]2O[C@H]([C@H](C)N)CC[C@H]2N)[C@H](O)[C@@H]1N(C)C(=O)CN | inactive | 
